From PubChem BioAssay (NCATS)
Results filed as inconclusive are left out. Where a call stands in place of a potency, no number is given. Calls of active or inactive are those of the source. Calls follow the shape of the dose curve; as a rule, active = well fitted cell-killing curve with a large enough effect; inconclusive = small, poorly fitted or top-dose-only effect, or effect the other way; inactive = no such curve, though single readings can be large or run the other way.
Potency is read from the fitted curve at half-maximal effect.

Test: qHTS assay to identify small molecule inhibitors of chordoma cells - UCH-1 (AID 1259355); also: nearly all actives have a fitted effect of over 55% in size
Settings: UCH-1 chordoma viability, CellTiter-Glo, 48 h, combination, with auranofin plus four topoisomerase inhibitors; series mostly up to 46.1 µM
How it was run: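 Seed 800 cells per well; incubate overnight at 37 C, 5% CO2. Add test compounds (15 concentrations), then the auranofin–topoisomerase-agent combination. Incubate 48hr, add CellTiter-Glo, wait 30min, read luminescence.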
In the case of CCN(CC)CCNC(=O)COc1ccc(OC)cc1, the Potency is reported as “inactive”. In the case of OCc1ccccn1, the Potency is reported as “inactive”. For CCCCCCCCCCCCCC(=O)OC(C)C, the Potency was “inactive”. For CC1(COc2ccc(CC3SC(=O)NC3=O)cc2)CCCCC1 (stereo unspecified), the Potency was “inactive”. For Cc1ccc(-c2ncc(Cl)cc2-c2ccc(S(C)(=O)=O)cc2)cn1, the Potency was “inactive”. For Cc1ccccc1OCC(O)CO (stereo unspecified), the Potency was “inactive”. For CCCCC(CC)CN1CN(CC(CC)CCCC)CC(C)(N)C1 (stereo unspecified), the Potency was “inactive”. With CCOc1ccccc1C(N)=O the Potency was “inactive”. In the case of CN(Cc1ccc(C(C)(C)C)cc1)Cc1cccc2ccccc12, the Potency is reported as “inactive”. With COc1cc(O)c(C(=O)c2ccccc2)cc1S(=O)(=O)O the Potency was “inactive”. In the case of CCCCCCCCNC(C)C(O)c1ccc(SC(C)C)cc1 (stereo unspecified), the Potency is reported as 35.5 µM (active). In the case of CC[C@H](c1ccc(O)cc1)[C@@H](CC)c1ccc(O)cc1, the Potency is reported as “inactive”. With CCCCCCCC/C=C\CCCCCCCCN the Potency was “inactive”. For CN1CCC(OC(c2ccccc2)c2ccccc2)CC1, the Potency was “inactive”. In the case of CCN(CC)CCOc1ccccc1C(=O)CCc1ccccc1, the Potency is reported as “inactive”. With CCc1oc2ccccc2c1C(=O)c1cc(Br)c(O)c(Br)c1 the Potency was “inactive”. With CCOC(=O)[C@H](CCc1ccccc1)N[C@@H](C)C(=O)N1[C@H](C(=O)O)C[C@@H]2CCC[C@@H]21 the Potency was “inactive”. For O=C1C(O)=C(O)C(=O)C(O)=C1O, the Potency was “inactive”. With CN(CCCN1c2ccccc2CCc2ccccc21)CC(=O)c1ccc(Cl)cc1 the Potency was “inactive”. For CCOC(=O)c1c(N)sc2c1CCN(Cc1ccccc1)C2, the Potency was “inactive”. For CN1CCN(c2c(F)cc3c(=O)c(C(=O)O)cn4c3c2SCC4)CC1, the Potency was “inactive”. For COc1ccccc1N1CCN(CCCCNC(=O)c2ccc(-c3ccc(C(C)=O)cc3)cc2)CC1, the Potency was “inactive”. For Nc1nc(-c2ccccc2)c(Br)c(=O)[nH]1, the Potency was “inactive”. In the case of C/C=C/C=N/NC(=O)c1ccncc1, the Potency is reported as “inactive”. With CCOc1cc(OCC)c(C(=O)CCC(=O)O)cc1OCC the Potency was “inactive”. For CCN[C@@H]1C[C@H](N)[C@@H](OC2OC(CN)=CCC2N)[C@H](O)[C@H]1O[C@H]1OC[C@](C)(O)[C@H](NC)[C@H]1O (stereo partly specified), the Potency was “inactive”. In the case of O=C(O)Cc1csc(-c2ccc(Cl)cc2)n1, the Potency is reported as “inactive”. For Nc1nc(Cl)nc2c1ncn2[C@@H]1O[C@H](CO)[C@@H](O)[C@@H]1F, the Potency was “inactive”. For COP(=O)(OC)OC(c1ccc(Cl)cc1)P(=O)(OC)OC (stereo unspecified), the Potency was “inactive”. In the case of O=[N+]([O-])c1cccc(S(=O)(=O)NCCNS(=O)(=O)c2cccc([N+](=O)[O-])c2)c1, the Potency is reported as “inactive”. For CCCN(CCc1cccs1)[C@H]1CCc2c(O)cccc2C1, the Potency was “inactive”. For Nc1nc(N)c(-c2ccccc2)s1, the Potency was “inactive”. For N#CCC(=O)NN, the Potency was “inactive”. For CCOC(=O)c1ccc(N)cc1, the Potency was “inactive”. For CCN1CCCC(OC(=O)C(c2ccccc2)c2ccccc2)C1 (stereo unspecified), the Potency was “inactive”. With COc1cc(C)nc(-n2nc(C)cc2OC)n1 the Potency was “inactive”.
